Only some compounds are listed: those with a hit (about 2.5% of all), similar ones and a draw of the others.
Pol iota inh: qHTS for Inhibitors of Polymerase Iota | Potency, µM (highest dose often 115 µM), hits mostly inhibitors | 1% of 390,000 active | DNA polymerase iota (Homo sapiens), Q9UNA4 | Pol iota fluorescent replication assay, 10 min
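Pol iota at 10 nM preincubated 15 min with compounds at room temperature; reaction started with fluorescent substrate, 50 nM final. Fluorescence read kinetically at 0 and 10 min; buffer-only wells as negative control.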
Pol kappa inh: qHTS for Inhibitors of Polymerase Kappa; DNA polymerase kappa (Homo sapiens), Q9UBT6; purified Pol kappa, fluorescent DNA synthesis assay, 10 min; Potency, µM (top dose mostly 107 µM), usual class: inhibitors; 0.53% of 400,000 active; AID 588579, 2011
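First, compounds were pin-transferred onto 10 nM Pol kappa. After 15 min at room temperature, substrate was added to 50 nM final. Fluorescence was then measured kinetically at 0 and 10 min.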
L3MBTL1 block: qHTS Assay for the Inhibitors of L3MBTL1; AlphaScreen L3MBTL1–H3K9me1 peptide binding; 0.66% of 230,000 active; AID 485360, 2010; Potency, µM (doses to about 57.1 µM), actives largely listed as inhibitors; Lethal(3)malignant brain tumor-like protein 1 (Homo sapiens), Q9Y468; also: nearly all actives have a fitted effect of over 60% in size
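AlphaScreen proximity signal between nickel-chelate acceptor and streptavidin donor beads (final 10 ug/mL) reports binding of 50 nM L3MBTL1 to 75 nM biotin-H3 K9me1 peptide; complex incubated with compounds 30 min at room temperature; cefsulodin titration as control.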
Pol beta inh: qHTS Assay for Inhibitors of DNA Polymerase Beta | P06746 | Pol beta primer extension/strand displacement, fluorescence kinetic | AID 485314, 2010 | 1.3% of 340,000 active | Potency, µM (doses to about 114 µM), usual class: inhibitors
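Reaction started by 50 nM substrate onto compound-treated Pol beta (10 nM, 15 min preincubation, room temperature); plates read at 0 min and 10 min. Normalized concentration-effect data fitted by four-parameter Hill equation.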
Pol eta inh: qHTS for Inhibitors of Polymerase Eta; DNA polymerase eta (Homo sapiens), Q9Y253; recombinant Pol eta, fluorescent DNA replication assay; Potency, µM (series often up to 114 µM), actives largely listed as inhibitors; 1.2% of 390,000 active; AID 588591, 2011
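Fluorescent replication assay: 50 nM final substrate added after a 15 min room-temperature compound preincubation with 10 nM enzyme. Signal taken at 0 min and again at 10 min.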
APE1 inh: qHTS Assay for Inhibitors of the Human Apurinic/apyrimidinic Endonuclease 1 (APE1) | recombinant APE1, TAMRA/BHQ-2 abasic DNA cleavage fluorescence | Potency, µM (doses to about 65.8 µM), most hits filed as inhibitors | 0.35% of 350,000 active | AID 2517, 2012; also: nearly all actives have a fitted effect of over 55% in size
Target sequence (P27695 whole entry, looked up): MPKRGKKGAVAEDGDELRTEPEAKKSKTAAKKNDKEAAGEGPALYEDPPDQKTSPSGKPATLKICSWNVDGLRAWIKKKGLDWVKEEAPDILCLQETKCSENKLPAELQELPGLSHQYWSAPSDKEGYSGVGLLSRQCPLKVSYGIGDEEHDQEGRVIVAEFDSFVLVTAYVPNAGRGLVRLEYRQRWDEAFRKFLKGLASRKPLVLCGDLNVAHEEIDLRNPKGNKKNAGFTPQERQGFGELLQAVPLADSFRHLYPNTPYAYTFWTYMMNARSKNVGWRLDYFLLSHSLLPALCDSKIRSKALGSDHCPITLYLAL
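Enzyme (0.75 nM final) and test compound are incubated 15 min at room temperature before adding 50 nM quenched THF abasic-site duplex. Cleavage dequenches TAMRA, followed at 525/598 nm over three reads one minute apart.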
Numbers stand for hits; – = inactive; ? = inconclusive; · = no result given; [ ] = another dose, or the depositor's remark. Calls follow the shape of the dose curve; as a rule, active = well fitted curve in the direction sought with a large enough effect; inconclusive = small, poorly fitted or top-dose-only effect, or another doubt; inactive = no such curve, though single readings can be large; an effect the other way counts as inactive or inconclusive.

SMILES | Pol iota inh | Pol kappa inh | L3MBTL1 block | Pol beta inh | Pol eta inh | APE1 inh
O=C(O)[C@H]1/C(=C/CO)O[C@@H]2CC(=O)N21 | · | · | · | · | · | –
Oc1ccc(N=Cc2ccc(-c3cccs3)s2)cc1 | ? | – | ? | ? | 32µM | ?
Cc1ccc(Cl)cc1NC(=O)c1cc2ccccc2cc1O | – | – | – | 25.1µM | – | –
COc1cccc(C(=O)NCC2CCN(c3ccc(S(=O)(=O)N4CCOCC4)cc3)CC2)c1 | – | – | – | 39.8µM | – | –
CCc1cc(=O)oc2c(C)c(OCC(=O)Nc3ccc(S(=O)(=O)N(CC)CC)cc3)ccc12 | ? | ? | · | – | – | ·
COC(=O)c1ccc(NC(=O)CSc2nccn2Cc2ccc(Cl)cc2)cc1 | – | – | · | – | – | ·
Cc1cc(C)c2nc(Nc3nc(-c4ccccc4)cc(=O)[nH]3)nc(C)c2c1 | – | – | – | ? | – | –
Cc1nnc(N/N=C/c2cc([N+](=O)[O-])c(N3CCC(C)CC3)cc2N2CCC(C)CC2)n1N | 4µM | – | · | – | – | –
CC(=O)c1cccc(NC(=O)Cn2cc(C(=O)c3cccc(Cl)c3)c(=O)c3ccc(C)nc32)c1 | 89µM | – | · | – | – | ·
Cc1ccc(-c2csc(N3N=C(c4ccccc4)/C(=C\c4ccc(N(C)C)cc4)C3=O)n2)cc1 | · | · | – | 50µM | · | –
CNc1cc(C(F)(F)F)nc(-c2ccccn2)n1 | – | – | – | – | – | –
CCc1cccc(C)c1NC(=O)C1CCN(S(=O)(=O)Cc2ccccc2)CC1 | – | – | · | – | – | ·
COC(=O)[C@H](CCSC)NC(=O)Cn1cnc2c(NCc3ccccc3)ncnc21 | – | – | – | · | – | –
O=C(O)c1ccc(COc2ccccc2[N+](=O)[O-])o1 | – | – | ? | ? | 13µM | ?
O=C(/C=C/c1ccc([N+](=O)[O-])cc1)NCCc1ccccc1 | – | – | – | – | – | –
CC(=O)c1ccc2c(c1)C1C=CCC1C(c1ccncc1)N2 (configuration not stated) | 32µM | – | – | ? | ? | ?
O=C1NN(c2ccccc2)C(=O)/C1=C\c1ccc2c(c1)OCO2 | – | – | – | – | – | –
COC(=O)c1ccccc1NC(=O)c1cc2nc(-c3ccccc3)cc(-c3ccccc3)n2n1 | – | – | · | – | – | ·
CCN(Cc1ccccc1)c1ccc(N=Nc2nn(C)c(C)c2[N+](=O)[O-])cc1 | – | – | 16µM | – | ? | –
CC1(C)C(=O)Nc2ccccc2N1C(=O)COC(=O)c1cccnc1Cl | ? | – | – | · | 50.1µM | –
Cc1cnc(NC(=O)/C=C/c2ccc(Br)o2)s1 | – | – | – | ? | ? | –
COc1ccc(NC(=O)Cn2c(=O)n(-c3cccc(C(F)(F)F)c3)c(=O)c3sccc32)cc1 | – | – | · | – | – | ·
O=C(CSCc1nc2scc(-c3cccs3)c2c(=O)[nH]1)Nc1ccccn1 | – | – | · | – | – | –
O=C(O)[C@@H]1[C@H]2C[C@H]3c4[nH]c5ccccc5c4CCN3C[C@@H]2CC[C@@H]1O | ? | ? | – | · | 79µM | –
N#C/C(C(=O)N1CCCCC1)=C1\Nc2ccccc2S1 | – | – | – | – | – | –
CN(C)c1ccc(/C=C\C=C/c2ccnc3ccccc23)cc1 | – | ? | · | · | · | ·
Cc1cccc2c(N=O)c(O)[nH]c12 | – | – | · | – | 35µM | –
C=CCn1c2ccccc2c(=O)c2cc(C#Cc3ccsc3)ccc21 | · | · | – | 5.01µM | · | –
CC(C)(C)n1ncc2c(=O)n(Cc3ccc(C#N)c(F)c3)cnc21 | – | – | · | · | · | –
COc1ccc(/C=C(/C(=O)N2CCCCC2C(=O)O)c2ccc(OC)c(OC)c2)cc1 (configuration not stated) | 79µM | – | – | · | – | –
